Where “and” joins values, the source holds several entries; their conditions need not be identical. Equal values may be shown once. Records with an inconclusive call do not appear. Calls of active or inactive are those of the source. Rule for the calls, unless noted: active = hit-call score of the fitted dose curve at least 0.9, where 1 is the maximum; inconclusive = response in the unintended direction; inactive = score below 0.9.
How the values were obtained:
[1] = molecular target: Nucleoli Translocation, AR (gene 367) (UniProt P10275); test: UPITT_HCI_U2OS_AR_TIF2_Nucleoli_Antagonist: University of Pittsburgh U2OS Androgen Receptor-Transcriptional Intermediary Factor 2 (AR-TIF2) Antagonism High Content Imaging Assay for Nucleoli Translocation (AID 2283997)
Chain of Nucleoli Translocation, AR (gene 367) (P10275 whole entry, looked up): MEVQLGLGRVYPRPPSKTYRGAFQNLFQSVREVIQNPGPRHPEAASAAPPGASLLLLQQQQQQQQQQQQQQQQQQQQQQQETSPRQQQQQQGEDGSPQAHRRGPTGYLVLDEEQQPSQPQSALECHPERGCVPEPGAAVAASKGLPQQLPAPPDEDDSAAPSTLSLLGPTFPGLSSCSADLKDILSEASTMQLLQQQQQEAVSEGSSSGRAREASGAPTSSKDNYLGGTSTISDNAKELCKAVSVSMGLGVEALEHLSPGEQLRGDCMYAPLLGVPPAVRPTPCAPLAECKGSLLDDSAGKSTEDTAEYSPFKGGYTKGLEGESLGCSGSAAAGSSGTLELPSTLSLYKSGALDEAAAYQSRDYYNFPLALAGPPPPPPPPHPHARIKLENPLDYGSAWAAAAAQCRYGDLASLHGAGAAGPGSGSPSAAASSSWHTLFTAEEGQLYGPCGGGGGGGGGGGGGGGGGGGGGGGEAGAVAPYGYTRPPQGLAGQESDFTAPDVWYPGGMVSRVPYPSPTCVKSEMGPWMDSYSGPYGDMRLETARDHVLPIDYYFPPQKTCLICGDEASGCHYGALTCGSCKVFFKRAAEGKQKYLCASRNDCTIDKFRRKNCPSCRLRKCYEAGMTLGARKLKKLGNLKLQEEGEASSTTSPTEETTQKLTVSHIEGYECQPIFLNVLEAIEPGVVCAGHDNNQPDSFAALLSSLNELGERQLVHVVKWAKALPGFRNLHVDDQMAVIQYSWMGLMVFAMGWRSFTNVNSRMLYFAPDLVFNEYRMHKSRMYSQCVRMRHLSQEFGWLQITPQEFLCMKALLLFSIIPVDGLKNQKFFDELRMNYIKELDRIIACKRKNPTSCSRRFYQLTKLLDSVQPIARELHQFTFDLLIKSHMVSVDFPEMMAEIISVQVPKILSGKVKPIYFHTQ
How it was run: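 An antagonist-mode imaging screen: engineered U2OS (AR-RFP, TIF2-GFP) exposed to 20 uM compound, 0.2% DMSO. Activity reflects nucleolar red fluorescence change relative to DHT baseline.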

[2] = CCTE_Shafer_MEA_acute_spike_number: CCTE's Neural Acute Assay for Total Number of Spikes, Shafer Lab (AID 2284008; active = hit-call score of the fitted dose curve at least 0.9, where 1 is the maximum; inactive = score below 0.9;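 for AC50: curve fitted for decrease in spike count so AC50 reflects inhibitors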)
How it was run: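 Read-out is the total spike count over 40 min, expressed as percent change from each well's own pre-treatment baseline and fitted in the loss direction against DMSO. Rat cortical neurons were exposed at 0.03-40 uM on DIV 13 or 15.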

[3] = CCTE_Shafer_MEA_acute_firing_rate_mean: CCTE's Neural Acute Assay for Mean Firing Rate, Shafer Lab (AID 2284009; active = hit-call score of the fitted dose curve at least 0.9, where 1 is the maximum; inactive = score below 0.9;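 note: analyzed for loss of signal so actives lower firing rate relative to DMSO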)
How it was run: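 Spontaneous spiking of primary rat cortical networks, DIV 13/15, 37 C. Compound 0.03-40 uM, n ≥3 wells; 40 min baseline vs 40 min treated. Endpoint fitted in loss-of-signal direction against DMSO.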

[4] = molecular target: Nucleoli Translocation, AR (gene 367) (UniProt P10275); test: UPITT_HCI_U2OS_AR_TIF2_Nucleoli_Agonist: University of Pittsburgh U2OS Androgen Receptor-Transcriptional Intermediary Factor 2 (AR-TIF2) Agonism High Content Imaging Assay for Nucleoli Translocation (AID 2283998)
How it was run: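 Readout is red (AR-RFP) fluorescence localized to nucleoli, measured by high-content imaging and analysed for increase relative to DMSO. Compound series spanned 0.195 to 50 uM final in 0.5% DMSO.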

[5] = molecular target: Ratio of Nucleoli Translocation and Cytoplasm, AR (gene 367) (UniProt P10275); test: UPITT_HCI_U2OS_AR_TIF2_Nucleoli_Cytoplasm_Ratio_Agonist: University of Pittsburgh U2OS Androgen Receptor-Transcriptional Intermediary Factor 2 (AR-TIF2) Agonism High Content Imaging Assay for Ratio of Nucleoli Translocation and Cytoplasm (AID 2284000);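 note: hits raise the red nucleolar to cytoplasm ratio above vehicle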
Chain of Ratio of Nucleoli Translocation and Cytoplasm, AR (gene 367) (P10275 whole entry, looked up): as above
How it was run: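 Primary screen at 20 uM final (0.2% DMSO), then triplicate confirmation and dose-response from 0.195 to 50 uM final (0.5% DMSO). Cells: U2OS with AR-RFP and TIF2-GFP. Endpoint is the nucleoli/cytoplasm red-fluorescence ratio, gain-of-signal vs DMSO.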

[6] = molecular target: Ratio of Nucleoli Translocation and Cytoplasm, AR (gene 367) (UniProt P10275); test: UPITT_HCI_U2OS_AR_TIF2_Nucleoli_Cytoplasm_Ratio_Antagonist: University of Pittsburgh U2OS Androgen Receptor-Transcriptional Intermediary Factor 2 (AR-TIF2) Antagonism High Content Imaging Assay for Ratio of Nucleoli Translocation and Cytoplasm (AID 2283999);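 note: antagonists lower the DHT-driven ratio of nucleolar to cytoplasmic red signal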
How it was run: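 Read-out is the ratio of nucleolar to cytoplasmic AR-RFP fluorescence, imaged by high-content microscopy in U2OS cells coexpressing TIF2-GFP. Single-point 20 uM screen, triplicate confirmation, then 0.195–50 uM dose response; activity referenced to DHT baseline.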

[7] = CCTE_Simmons_MITO_basal_resp_rate: CCTE's HepG2 Seahorse XF Respirometric Screening Assay at Basal Respiratory State, Simmons Lab (AID 2284001; active = hit-call score of the fitted dose curve at least 0.9, where 1 is the maximum; inactive = score below 0.9); details: actives raise or lower the signal
Protocol: CCTE_Simmons_MITO is cell-based, respirometric assay using HepG2 cells and a Seahorse XF Analyzer to measure oxygen consumption rates over four temporal phases spanning a total of 72 minutes: pre-injection (pre-treatment), basal (following test compound injection), maximal (following FCCP uncoupler injection), and inhibited (following rotenone/antimycin A injection)CCTE_Simmons_MITO_basal_resp_rate is one of 4 assay components calculated from the CCTE_Simmons_MITO assay. It is designed to make measurements of basal respiration using a form of respirometric reporter, as detected with […] signals by Seahorse XF96 technology. Data from the assay component CCTE_Simmons_MITO_basal_resp_rate was analyzed at the endpoint, CCTE_Simmons_MITO_basal_resp_rate_OCR, with bidirectional fitting relative to DMSO as the negative control and baseline of activity. Using a type of respirometric reporter, measures of basal respiration for gain or loss-of-signal activity can be used to understand cellular oxygen consumption as it relates to cellular respiration. To generalize the intended target to other relatable targets, this assay endpoint is annotated to the mitochondria intended target family, where the subfamily is respiration.
Test chemicals were administered as a titrated series of 7 concentrations from 125 nM up to 100 uM [final] prior to kinetic endpoint detection at 6 minute intervals [3 min mix followed by 3 minutes measure] for 72 minutes. Three biological replicates of technical singles were run for every chemical concentration tested. Dimethylsulfoxide [DMSO] was used as the vehicle control. The electron transport chain inhibitor fenpyroximate was used as the positive control for decreased basal respiration and was administered as a titrated series of 6 concentrations from 250 nM up to 2.75 uM [final] with technical triplicates for the top concentration only. The uncoupler 2,4-dintirophenol was used as the positive control for increased basal respiration and was administered as a titrated series of 6 concentrations from 938 nM up to 40 uM [final] with technical triplicates for the top concentration only. A Seahorse XF Analzyer is required to measure the response.

[8] = CCTE_Simmons_MITO_max_resp_rate: CCTE's HepG2 Seahorse XF Respirometric Screening Assay at Maximal Respiratory State [uncoupled], Simmons Lab (AID 2284002; active = hit-call score of the fitted dose curve at least 0.9, where 1 is the maximum; inactive = score below 0.9); details: actives raise or lower the signal
How it was run: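 Read-out is oxygen consumption rate at maximal respiration, taken after FCCP uncoupling of compound-treated HepG2 cells. Seven final concentrations from 125 nM to 100 uM were tested, each in three biological replicates.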

[9] = CCTE_Simmons_MITO_inhib_resp_rate: CCTE's HepG2 Seahorse XF Respirometric Screening Assay at Inhibited Respiratory State [full ETC block], Simmons Lab (AID 2284006; active = hit-call score of the fitted dose curve at least 0.9, where 1 is the maximum; inactive = score below 0.9); details: actives raise or lower the signal
How it was run: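 OCR read-out in the inhibited phase following rotenone/antimycin A, after compound and FCCP injections, in HepG2 cells. Seven concentrations (125 nM to 100 uM final), three biological replicates, 6-min cycles over 72 min; DMSO baseline.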

[10] = CCTE_Simmons_MITO_viability: CellTiter-Glo Viability Assessment for CCTE's HepG2 Seahorse XF Respirometric Screening Assay [post-hoc], Simmons Lab (AID 2284007)
How it was run: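 Luciferase-coupled ATP luminescence, single endpoint. HepG2, post-respirometry. Compound 125 nM–100 uM final, 7 conc., 90 min. n=3 biological, technical singles. DMSO vehicle/baseline; dichlone 10 nM–100 uM, 8 conc., as positive control.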

SMILES: Clc1ccc(Oc2ccccc2)cc1
- outcome [1]: inactive

SMILES: CCOc1ccc(C(C)(C)COCc2cccc(Oc3ccccc3)c2)cc1
- outcome [2]: inactive
- outcome [3]: inactive

SMILES: CCN(CC)c1ccccc1
- outcome [1]: inactive
- outcome [4]: inactive
- outcome [5]: inactive

SMILES: c1ccc2c(c1)Nc1ccccc1S2
- AC50 [2]: 4.42 µM (active)
- AC50 [3]: 4.45 µM (active)

SMILES: CCC1(c2ccccc2)C(=O)N=C(O)NC1=O (stereo not given)
- outcome [2]: inactive
- outcome [3]: inactive

SMILES: CCCCCCCc1ccc(O)cc1
- AC50 [1]: 60.7 µM (active)
- AC50 [4]: 19.2 µM (active)
- AC50 [6]: 79.6 µM (active)
- AC50 [5]: 28.9 µM (active)
- AC50 [7]: 40.4 µM (active)
- AC50 [8]: 27.6 µM (active)
- outcome [9]: inactive

SMILES: CC(C)(C)c1ccc(O)cc1
- AC50 [7]: 37.2 µM (active)
- outcome [8]: inactive
- outcome [9]: inactive
- outcome [10]: inactive

SMILES: CCCCN(CC)C(=O)SCCC
- outcome [1]: inactive
- outcome [4]: inactive
- outcome [6]: inactive
- outcome [5]: inactive

SMILES: c1cc2c3c(cccc3c1)CC2
- outcome [1]: inactive
- outcome [6]: inactive
- outcome [5]: inactive

SMILES: O=P(OCC(Br)CBr)(OCC(Br)CBr)OCC(Br)CBr (stereo not given)
- outcome [1]: inactive
- outcome [4]: inactive
- outcome [6]: inactive
- outcome [5]: inactive

SMILES: ClC1=C(Cl)C2(Cl)C3C(Cl)C(Cl)CC3C1(Cl)C2(Cl)Cl (stereo not given)
- AC50 [1]: 11.5 µM (active)
- outcome [4]: inactive
- outcome [6]: inactive
- outcome [5]: inactive
- outcome [2]: inactive
- outcome [3]: inactive

SMILES: CCCCC(CC)COP(=O)(Oc1ccccc1)Oc1ccccc1 (stereo not given)
- outcome [1]: inactive
- outcome [4]: inactive
- outcome [6]: inactive
- outcome [5]: inactive
- AC50 [2]: 15 µM (active)
- AC50 [3]: 15 µM (active)

SMILES: O=C(O)C1C(C(=O)O)C2(Cl)C(Cl)=C(Cl)C1(Cl)C2(Cl)Cl (stereo not given)
- outcome [2]: inactive
- outcome [3]: inactive

SMILES: ClC(Cl)(Cl)c1ccccc1
- outcome [7]: inactive
- outcome [8]: inactive
- outcome [9]: inactive
- outcome [10]: inactive
- outcome [2]: inactive
- outcome [3]: inactive

SMILES: [N-]=[N+]=[N-]
- outcome [1]: inactive
- outcome [4]: inactive
- outcome [6]: inactive
- outcome [5]: inactive
- outcome [7]: inactive
- AC50 [8]: 50 µM (active)
- outcome [9]: inactive
- outcome [2]: inactive
- outcome [3]: inactive

SMILES: CC1(C)CN=C(NN=C(/C=C/c2ccc(C(F)(F)F)cc2)/C=C/c2ccc(C(F)(F)F)cc2)NC1
- AC50 [1]: 9.92 µM (active)
- outcome [4]: inactive
- outcome [6]: inactive
- outcome [5]: inactive

SMILES: CCOP(=S)(Oc1ccc([N+](=O)[O-])cc1)c1ccccc1 (stereo not given)
- AC50 [2]: 24.9 µM (active)
- AC50 [3]: 25 µM (active)

SMILES: CCNc1nc(Cl)nc(NC(C)(C)C)n1
- outcome [1]: inactive
- outcome [4]: inactive
- outcome [5]: inactive

SMILES: CCOP(=S)(OCC)SCSCC
- outcome [7]: inactive
- AC50 [8]: 50 µM (active)
- outcome [9]: inactive
- outcome [10]: inactive

SMILES: ClC(Cl)=C(c1ccc(Cl)cc1)c1ccccc1Cl
- AC50 [1]: 50 µM (active) and 9.92 µM (active)
- outcome [4]: inactive
- outcome [6]: inactive
- outcome [5]: inactive

SMILES: COCCOCCO
- outcome [2]: inactive
- outcome [3]: inactive

SMILES: COP(=O)(CCC(=O)NCO)OC
- outcome [2]: inactive
- outcome [3]: inactive

SMILES: CC(Cl)(Cl)C(=O)O
- outcome [2]: inactive
- outcome [3]: inactive

SMILES: CC(C)(C)c1ccccc1OP(=O)(Oc1ccccc1)Oc1ccccc1
- AC50 [2]: 1.33 µM (active)
- AC50 [3]: 1.33 µM (active)

SMILES: CCC(C)(C)c1ccc(O)cc1
- AC50 [7]: 49.9 µM (active)
- AC50 [8]: 42.5 µM (active)
- outcome [9]: inactive
- AC50 [2]: 0.186 µM (active)
- AC50 [3]: 0.186 µM (active)

SMILES: CO/N=C(/C(=O)OC)c1ccccc1COc1ccccc1C
- outcome [1]: inactive
- outcome [4]: inactive
- outcome [6]: inactive
- outcome [5]: inactive

SMILES: Cc1ccc(N)cc1N
- outcome [7]: inactive
- outcome [8]: inactive
- outcome [9]: inactive
- outcome [2]: inactive
- outcome [3]: inactive

SMILES: Nc1ccc2ccccc2c1
- AC50 [2]: 0.109 µM (active)
- AC50 [3]: 0.109 µM (active)

SMILES: CC(C)(C)N(NC(=O)c1ccc(Cl)cc1)C(=O)c1ccccc1
- outcome [1]: inactive
- outcome [4]: inactive
- outcome [6]: inactive

Source: PubChem BioAssay (EPA / NIEHS)
